# Hit rate of the full screen: of about 1,300 compounds, about 330 (25%) were called active. No rule for the calls is given here. A selection follows. Potency and affinity values are given separately.
# Test: growth inhibition of MALME3 cells – cell-based, CellTiter-Glo, cherry-picked, orthogonal assay for MITF inhibitor project, dose response (AID 493191)
# Conditions: MALME3 melanoma viability, CellTiter-Glo luminescence, 24 h; series mostly up to 35 µM; activity change, negative = inhibition: at the top concentration
row,SMILES,"activity change, negative = inhibition"
1,C=CCNC(=O)c1ccc2nc(Cc3ccc(OC)cc3)oc2c1,18.7% (inactive)
2,Cc1ccc(C(=O)N/C(=C\c2ccc(-c3ccccc3[N+](=O)[O-])o2)C(=O)NCCN(C)C)cc1,-10.2% (inactive)
3,CN(C)CCNC(=O)/C(=C/c1ccc(-c2ccc(Cl)cc2)o1)NC(=O)c1ccccc1,-17.3% (inactive)
4,Cc1ccc(C(=O)N/C(=C\c2ccc(-c3ccccc3[N+](=O)[O-])o2)C(=O)NCCCN(C)C)cc1,-45.4% (inactive)
5,CCOc1ccc(-n2c(-c3ccc(OC)cc3)c[n+]3c2CCCCC3)cc1,-35.1% (inactive)
6,CCN(CC)C(=O)CCCOc1ccc(Cl)cc1Cl,-1.7% (inactive)
7,Cc1nc2nc(C)c(NS(=O)(=O)c3ccc4c(c3)CCCC4)c(=O)n2[nH]1,-2.75% (inactive)
8,Cc1cccnc1NC(=O)NC(=O)c1ccc(C(C)(C)C)s1,17.4% (inactive)
9,N#Cc1c(NC(=O)CSc2ncn[nH]2)sc2c1CCCCC2,-2.54% (inactive)
10,N#Cc1c(NC(=O)CSc2ncn[nH]2)sc2c1CCCC2,6.43% (inactive)
11,Cn1nnnc1Sc1ncnc2scc(-c3cccs3)c12,-17.8% (inactive)
12,Cc1ccc(-c2nc(-c3ccncc3)no2)cc1C,9.82% (inactive)
13,O=C(Nc1cccnc1Cl)c1cc(-c2ccco2)on1,6.82% (inactive)
14,CCN(CC)S(=O)(=O)c1cccc(C(=O)N/N=C(\C)c2ccc(O)cc2O)c1,-12.5% (inactive)
15,COc1cc(CN2CCC(C(=O)NCCC(C)C)CC2)ccc1OCc1ccccc1,-8.83% (inactive)
16,O=C(Nc1ccc(Cl)cc1)N1CC=CCC1,10.8% (inactive)
17,O=C(Nc1ccc(Nc2ccncc2)cc1)c1ccc([N+](=O)[O-])cc1,-12.4% (inactive)
18,COc1ccc2oc(=N)c(C(=O)Nc3ccccc3Cl)cc2c1,-2.03% (inactive)
19,CCCCOc1ccc(-c2nnn(C(C)(C)C(=O)OC)n2)cc1,2.96% (inactive)
20,CC1=C/C(=N\NC(=S)Nc2cccnc2)CC(C)(C)C1,-5.66% (inactive)
21,COc1cccc(/C=N/Nc2ncnc3c2ncn3Cc2ccccc2)c1O,-8.07% (inactive)
22,COc1ccc(/C=N/N=C2/SCC(=O)N2Cc2ccccc2)cc1,7.98% (inactive)
23,N#Cc1ccc(-c2cccnc2)nc1SCC(=O)c1ccccc1,-6.34% (inactive)
24,COc1ccccc1N1CCN(/N=C/c2ccc([N+](=O)[O-])cc2)CC1,8.57% (inactive)
25,O=C(c1ccc([N+](=O)[O-])s1)N1CCCc2ccccc21,-12% (inactive)

row,SMILES,"activity change, negative = inhibition"
1,O=Cc1ccc(N2Cc3ccccc3C2)cc1,-8.49% (inactive)
2,COc1ccccc1N1CCN(/N=C\c2ccccc2)CC1,-2.09% (inactive)
3,Cc1ccc(-c2cc3onc(-c4ccccc4)c3c(=O)n2C)cc1,-8.74% (inactive)
4,CC(=O)CSc1ccc(-c2nc3cc(C)c(C)cc3[nH]2)cn1,1.88% (inactive)
5,O=C(O)c1ccc(Nc2nc3c(s2)CCCC3)cc1,-11.1% (inactive)
6,CC(C)(C)c1ccc(-c2noc(CCC(=O)NCc3ccco3)n2)cc1,8.27% (inactive)
7,Cc1ccc(C(=O)Nc2ccccc2Cl)cc1,-2.44% (inactive)
8,Cc1ccc(OCCCCN2CCCCC2)c(Br)c1,-0.175% (inactive)
9,COc1ccc(Br)cc1C(C[N+](=O)[O-])c1c(N)n(C)c(=O)n(C)c1=O (centres undefined),-38.4% (inactive)
10,Cc1ccc2nc(NC(=O)CCCC(=O)O)sc2c1,3.35% (inactive)
11,CN(C)CCCN(C(=O)c1ccc(Cl)s1)c1nc2cc3c(cc2s1)OCO3,-27.2% (inactive)
12,CN(Cc1ccccc1)C1=CC(=[N+]2CCCC2)CC(C)(C)C1,-29.5% (inactive)
13,CN(C)c1cc[n+](CC(=O)c2ccc(-c3ccccc3)cc2)cc1,-30.2% (inactive)
14,CCN(CC)Cc1c(O)ccc2c1O/C(=C\C=C\c1ccccc1)C2=O,1.3% (inactive)
15,CN(CC(=O)N1CCCCCC1)S(=O)(=O)c1ccccc1,-9.21% (inactive)
16,Cc1cc(C)c2ccc(N)nc2c1O,-10.6% (inactive)
17,CN(C)c1ccc(/C=C/c2cccc[n+]2[O-])cc1,1.08% (inactive)
18,O=C(CCl)Nc1cn(-c2ccccc2)nc1-c1ccccc1,-39.9% (inactive)
19,Cc1nn2c(N)c(-c3ccccc3)cnc2c1-c1ccccc1,-1.78% (inactive)
20,Brc1ccc(-c2cn3cccnc3n2)cc1,19.9% (inactive)
21,CC1CCCC(C)N1CCCNC(=O)c1cc2c(s1)-c1ccccc1OC2 (centres undefined),-42% (inactive)
22,O=C(/C=C\Nc1ccc2c(c1)OCO2)c1ccccn1,-33% (inactive)
23,O=[N+]([O-])c1ccc(/C=N/Nc2ccnc3cc(Cl)ccc23)o1,-25.8% (inactive)
24,CC1CN(N=Cc2ccc([N+](=O)[O-])o2)C(=N)O1 (centres undefined),-38.8% (inactive)
25,CCN(CC)S(=O)(=O)c1cccc(C(=O)N/N=C/c2ccc([N+](=O)[O-])o2)c1,-68.6% (inactive)

row,SMILES,"activity change, negative = inhibition"
1,CC(C)C(NC(=O)OCc1ccccc1)C(=O)OCC(=O)N1CCCCC1 (centres undefined),13.4% (inactive)
2,O=C(NC(=S)NCc1ccccc1)c1ccccc1,-1.25% (inactive)
3,CCOc1ccc(-n2c(O)c(/C=N/Nc3nc(C)cc(C)n3)c3ccccc3c2=O)cc1,-11.6% (inactive)
4,COc1ccc(Nc2oc(-c3ccc(OC)cc3)nc2C#N)cc1,12.9% (inactive)
5,CC1CCN(C(=O)c2cc3ccccc3o2)CC1,5.53% (inactive)
6,O=C(N/N=C/c1ccccc1)c1ccco1,-6.51% (inactive)
7,Cc1cc(C(=O)N/N=C/c2ccc([N+](=O)[O-])o2)c(C)o1,-46% (inactive)
8,O=C(Nc1nc2ccccc2s1)Nc1ccc(F)cc1F,1.35% (inactive)
9,O=C(Nc1cnc2ccccn2c1=O)c1ccc(F)cc1,7.32% (inactive)
10,O=C(N/N=C/c1cccc(Oc2ccc([N+](=O)[O-])cc2[N+](=O)[O-])c1)c1cncc(Br)c1,-17.8% (inactive)
11,COc1cccc(/C=N/Nc2nc3ccccc3[nH]2)c1OC,3.26% (inactive)
12,C[C@H]1CCC[C@]2(C)C[C@H]3OC(=O)C(CN4CCCCCC4)[C@H]3C=C12 (some centres undefined),-14.2% (inactive)
13,O=C(COC(=O)C1=COCCO1)Nc1c(F)cccc1F,6.62% (inactive)
14,COc1cc(NC(=O)COc2cc(O)c3c(c2)OC(C)(C)CC3=O)cc(OC)c1OC,-9.31% (inactive)
15,O=C(Nc1ccccc1Cl)Nc1cccc2cccnc12,-20.8% (inactive)
16,Oc1ccccc1/C=N/Nc1cccc2cccnc12,-2.28% (inactive)
17,Cn1cccc1-c1cc(C(=O)N/N=C/c2cc(Br)ccc2O)[nH]n1,-9.81% (inactive)
18,O=C(N/N=C/c1cc(Br)ccc1O)c1ccncc1,-32.5% (inactive)
19,O=C(CCCCC(=O)NN=Cc1ccccc1O)NN=Cc1ccccc1O,-4.07% (inactive)
20,Cc1nc(NC(=O)C2CC2)sc1C(=O)Nc1ccccc1Cl,-0.052% (inactive)
21,COc1ccc(C(=O)/C=C(\C)Nc2ccc3c(c2)OCO3)cc1,-1.82% (inactive)
22,COc1cc(C2C(C#N)=C(N)Oc3cc4c(cc32)OCO4)cc(OC)c1OC (centres undefined),10.1% (inactive)
23,CCOc1ccc(NC(=O)Nc2cccc(C(=O)O)c2)cc1,-33.2% (inactive)
24,O=C(Nc1nnc(Cc2ccccc2)s1)c1ccccc1,12.2% (inactive)

# Source: PubChem BioAssay AID493191 (Broad Institute, 2011)
